Screening results from PubChem.
In the library only some 15% were active in any assay of this set; here they are far more common.
HCV inhibitor – blocks hepatitis C virus. hit rate 3.4% among 340,000. AID 651820. Huh7.5.1 HCVcc-Cre infection, luciferase reporter, 44 h. Potency, µM (highest dose often 41.8 µM), usual class: inhibitors
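Seed cells (1,000/well) for 4 h; treat with compound and infect with HCVcc-Cre, moi about 0.5. Incubate 44 h, then detect luciferase activity.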
Pf growth 48h – P. falciparum growth inhibition at 48 hours (one generation). hit rate 5.9% among 310,000. P. falciparum luciferase growth in erythrocytes, 48 h. Potency, µM (highest dose often 28.7 µM), hits mostly inhibitors
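Erythrocytes infected with P. falciparum carrying an integrated firefly luciferase reporter (2% hematocrit, 0.1% parasitemia final) were exposed to compounds in RPMI 1640 with 0.5% Albumax at 37 C, 5% CO2. Growth inhibition was scored as reduced luminescence.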
SARS PLP yeast – blocks SARS-CoV papain-like protease in a yeast assay | Potency, µM (top dose mostly 32.9 µM), hits mostly activators | hit rate 0.19% among 330,000 | S. cerevisiae expressing SARS-CoV PLpro, growth rescue; calls by dose curve; note: nearly all actives have a fitted effect of over 55% in size
Sm TGR block – inhibitors of Schistosoma mansoni thioredoxin glutathione reductase; purified TGR, DTNB reduction, TNB absorbance 405 nm; Potency, µM (doses to about 114 µM), most hits filed as inhibitors; hit rate 3% among 360,000; AID 485364; note: nearly all actives have a fitted effect of over 60% in size
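Kinetic colorimetric format: TGR-catalysed, NADPH-driven DTNB reduction monitored via TNB absorbance. Enzyme dispensed at 20 nM; compound exposure 15 min at room temperature before reaction start.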
HCMV antiviral – blocks human cytomegalovirus replication; HFF cells, HCMV-luciferase reporter, 72 h; stronger effect = lower value; activity change, negative = inhibition, % at 57.5 µM; hit rate 4.5% among 410,000; in the data active = activity change below about -60%; inconclusive = no clear call, values can overlap the other calls; inactive = above about -39%
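HFF cells seeded 16 h at 37C, treated with compounds, infected with luciferase-reporter HCMV at MOI 1 PFU/cell; luciferase read at 72 h post infection, normalized to buffer-only and Salinomycin controls.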
Pf growth 96h – P. falciparum growth inhibition at 96 hour, primary screen for plastid delayed-death inhibitors; Potency, µM (highest dose often 28.7 µM), actives largely listed as inhibitors; hit rate 6.9% among 320,000; P. falciparum luciferase reporter growth, 96 h
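Two-generation exposure (96 h) targets delayed-death phenotype. Reporter parasites carrying integrated firefly luciferase, in red cells at 2% hematocrit and 0.05% parasitemia final, kept at 37 C, 5% CO2; luminescence loss indicates inhibition.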
Numbers stand for hits; ! = not active in a repeat. Unless noted, calls come from the whole dose curve; as a rule, active = well fitted curve in the direction sought with a large enough effect; inconclusive = small, poorly fitted or top-dose-only effect, or another doubt; inactive = no such curve, though single readings can be large; an effect the other way counts as inactive or inconclusive.

`Cc1ccc(C2CC(c3cccs3)=NN2S(=O)(=O)c2ccc(C)cc2)cc1` (centres undefined) gave HCV inhibitor inconclusive, Pf growth 48h inconclusive, SARS PLP yeast inactive, Sm TGR block inactive, HCMV antiviral inconclusive and Pf growth 96h 2.9µM.
For CN(C)CC(=O)N[C@@H]1CC[C@@H](CC(=O)NCCN2CCCCC2)O[C@@H]1CO the results were HCMV antiviral -100.
CCCCCn1c(SCc2cccc(C)c2)nc2c1c(=O)[nH]c(=O)n2C was read as HCV inhibitor inconclusive, Pf growth 48h inconclusive, SARS PLP yeast inactive, Sm TGR block inactive, HCMV antiviral inactive and Pf growth 96h 9.3µM.
C=CCn1c(=O)c2c(nc(Br)n2Cc2ccccc2Cl)n(C)c1=O was read as HCV inhibitor inactive, Pf growth 48h inconclusive, SARS PLP yeast inactive, Sm TGR block inactive, HCMV antiviral -73 and Pf growth 96h 12µM.
Screening CC(C)C(=O)Nc1cccc(C(=O)Nc2cc([N+](=O)[O-])ccc2Cl)c1 returned HCV inhibitor inconclusive, Pf growth 48h inconclusive, SARS PLP yeast inactive, Sm TGR block inactive, HCMV antiviral inconclusive and Pf growth 96h inactive.
Screening O=C(NCCS(=O)(=O)N1CCN(c2ccccc2F)CC1)C(c1ccccc1)c1ccccc1 returned Sm TGR block inactive and HCMV antiviral inactive.
For COc1ccc(C2N(c3ccc(Cl)cc3)C(=O)C3CCCN32)cc1 (centres undefined) the results were HCV inhibitor inactive, SARS PLP yeast inactive, Sm TGR block inactive, HCMV antiviral inactive and Pf growth 96h inconclusive.
CCOC1=C2[C@H](c3ccc(CC)cc3)N(S(=O)(=O)c3ccc(C)cc3)C[C@H]2C(C#N)(C#N)C(C#N)(C#N)C1 was read as HCMV antiviral -74.
For CCOC(=O)c1ccc(N(C(=O)CNC(=O)c2ccco2)C(C(=O)NCC2CCCO2)c2ccc(OC)c(OC)c2)cc1 (centres undefined) the results were HCV inhibitor inactive, Pf growth 48h inactive, SARS PLP yeast inactive, Sm TGR block inactive, HCMV antiviral inactive and Pf growth 96h inactive.
Screening CC12CC3CC(C)(C1)CC(N)(C3)C2 returned HCV inhibitor inactive, Pf growth 48h inconclusive, SARS PLP yeast inactive, Sm TGR block inactive, HCMV antiviral inconclusive and Pf growth 96h 6.7µM!.
`CCc1ccc(N(C)S(=O)(=O)c2ccc3[nH]cc(C(=O)NCCN4CCOCC4)c(=O)c3c2)cc1` gave HCV inhibitor inactive, SARS PLP yeast inactive, Sm TGR block inactive, HCMV antiviral inconclusive and Pf growth 96h inconclusive.
For CC1CCC(C(C)C)C(OC(=O)CSc2n[nH]c(=O)[nH]c2=O)C1 (centres undefined) the results were HCV inhibitor inconclusive, Pf growth 48h inactive, SARS PLP yeast inactive, Sm TGR block inactive, HCMV antiviral inactive and Pf growth 96h 13.1µM.
`CCOC(=O)c1ccc(NC(=O)c2cc(=O)c3cc(CC)ccc3o2)cc1` gave Sm TGR block inactive and HCMV antiviral inactive.
`O=c1c2cc(-c3ccccc3)sc2ncn1-n1cccc1` gave HCV inhibitor inactive, Pf growth 48h inactive, SARS PLP yeast inactive, Sm TGR block inactive and HCMV antiviral inactive.
`O=C(Nc1cccc(S(=O)(=O)N2CCOCC2)c1)c1ccc2c(=O)n3c(nc2c1)CCCCC3` gave HCV inhibitor 7.1µM, Pf growth 48h inactive, SARS PLP yeast inactive, Sm TGR block inactive, HCMV antiviral -84 and Pf growth 96h inconclusive.
`COc1cccc(-c2ccc(NC(=O)C3CCCN(Cc4cnn(C)c4)C3)cc2)c1` (centres undefined) gave HCV inhibitor 13µM, Pf growth 48h inconclusive, Sm TGR block inactive, HCMV antiviral inactive and Pf growth 96h inconclusive.
Screening Cc1cccc(N(C)C(=O)COc2cc(=O)n(C)c3ccccc23)c1 returned HCV inhibitor inactive, SARS PLP yeast inactive, Sm TGR block inactive, HCMV antiviral inconclusive and Pf growth 96h inactive.
For CCn1c(SCC(=O)Nc2ccc3c(c2)OCO3)nc2c1c(=O)n(C)c(=O)n2C the results were HCV inhibitor inactive, Pf growth 48h inactive, SARS PLP yeast inactive, Sm TGR block inactive, HCMV antiviral inactive and Pf growth 96h inconclusive.
COc1cc(NC(=O)CCc2c(C)nc3c(-c4ccc(F)cc4)c(C)nn3c2C)cc(OC)c1OC was read as Sm TGR block inactive and HCMV antiviral inactive.
Screening CCCC(=O)Nc1ccc2nc(C)n(Cc3ccccc3Cl)c(=O)c2c1 returned HCV inhibitor inconclusive, Pf growth 48h inconclusive, SARS PLP yeast inactive, Sm TGR block inactive, HCMV antiviral inactive and Pf growth 96h inactive.
C[C@@H]1COC(=O)[C@H](Cc2ccc(F)cc2)CC/C=C\C[C@@H](CC(=O)NCCO)C(=O)N1 was read as HCV inhibitor inactive, SARS PLP yeast inactive and HCMV antiviral inactive.
`CCn1cc(/C=C(\NC(=O)c2ccc(OC)c(OC)c2)C(=O)N2CCN(C)CC2)c2ccccc21` gave HCV inhibitor inactive, Pf growth 48h inconclusive, SARS PLP yeast inactive, Sm TGR block inactive, HCMV antiviral inactive and Pf growth 96h 10µM.
Screening CC(Sc1nnc2n1CCCCC2)C(=O)Nc1ccc(S(N)(=O)=O)cc1 (centres undefined) returned HCV inhibitor inactive, Pf growth 48h inactive, SARS PLP yeast inactive, Sm TGR block inactive, HCMV antiviral inactive and Pf growth 96h inactive.
Screening COc1ccccc1NC(=S)NCc1ccc(S(N)(=O)=O)cc1 returned HCV inhibitor inactive, Pf growth 48h inactive, SARS PLP yeast inactive, Sm TGR block inconclusive, HCMV antiviral inactive and Pf growth 96h inconclusive.
COc1cccc(CN2CCN(C3CCN(c4ccccc4F)CC3)CC2CCO)c1 (centres undefined) was read as HCV inhibitor inactive, Pf growth 48h inactive, SARS PLP yeast inactive, Sm TGR block 22.4µM, HCMV antiviral inactive and Pf growth 96h inconclusive.
CCOc1ccccc1NC(=O)Nc1cccc(C(C)=O)c1 was read as HCV inhibitor 7.1µM, SARS PLP yeast inactive, Sm TGR block inactive, HCMV antiviral inactive and Pf growth 96h inactive.
CCCCN(c1ccccc1)S(=O)(=O)c1cc2c3c(c1)C(C)C(=O)N3CCC2 (centres undefined) was read as Sm TGR block inactive and HCMV antiviral inconclusive.
O=S(=O)(c1ccc2ccccc2c1)N1CCN(C(=S)Nc2ccccc2F)CC1 was read as HCV inhibitor inactive, Pf growth 48h 1.7µM, SARS PLP yeast inactive, Sm TGR block inactive, HCMV antiviral inactive and Pf growth 96h 3.3µM.
`O=C(NCCCN1CCCC1)c1ccc(CS(=O)(=O)c2ccc(Cl)cc2)o1` gave HCV inhibitor inconclusive, Pf growth 48h inactive, SARS PLP yeast inconclusive, Sm TGR block inactive, HCMV antiviral inactive and Pf growth 96h inconclusive.
`CCOc1ccc(C(=O)n2cc(C(=O)OC)c3ccccc32)cc1` gave HCV inhibitor inactive, Pf growth 48h inactive, SARS PLP yeast inactive, Sm TGR block inactive, HCMV antiviral inactive and Pf growth 96h inactive.
COc1ccc(CCN2CCCn3c2nc2c3c(=O)[nH]c(=O)n2C)cc1OC was read as HCV inhibitor inactive, Pf growth 48h inactive, SARS PLP yeast inactive, Sm TGR block inactive, HCMV antiviral inactive and Pf growth 96h inactive.
